# Measured values: PubChem BioAssay
# Target: Streptavidin (Streptomyces avidinii) (UniProt P22629)
# Assay: compounds binding control protein streptavidin – biophysical, small-molecule microarray, 635/667 nm fluorescence, artefact control for SMM compound annotation, primary screen (AID 1147);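 also: signal reflects streptavidin binding to arrayed compounds as a control protein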
# Conditions: higher = more signal
# Chain of Streptavidin (Streptomyces avidinii) (P22629 whole entry, looked up): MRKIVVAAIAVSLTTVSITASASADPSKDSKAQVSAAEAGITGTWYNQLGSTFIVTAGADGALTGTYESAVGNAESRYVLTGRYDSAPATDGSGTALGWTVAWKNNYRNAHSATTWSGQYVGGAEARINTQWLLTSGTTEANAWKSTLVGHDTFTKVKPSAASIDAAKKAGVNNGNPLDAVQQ
row,SMILES,composite z-score
1,CCOC(=O)C1=CC[C@@H](c2ccc(OC)cc2)N(S(=O)(=O)c2ccc(C)cc2)[C@H]1c1ccc(C)cc1,0.778
2,CCOC(=O)C[C@H]1[C@H](OC(=O)Cc2ccc3c(c2)OCO3)[C@@H](NC(=O)c2ccc3ccccc3n2)c2cc(OCCCO)ccc2N1C(=O)Cc1ccc(OC)cc1,0.417
3,CC(C)(C)N1CC=CC23O[C@@H]4C=CCOC(=O)[C@@H]4[C@H]2C(=O)N(CCO)[C@@H]3C1=O (stereo partly drawn),-1.61
4,CCOC(=O)C1=CC[C@@H](c2ccc(OC)cc2)N(S(=O)(=O)c2ccc(C)cc2)[C@H]1CC,1.53
5,COc1ccc(NN2C(C(O)c3ccc(I)cc3)C=CC3C(=O)N(C4CCCCC4)C(=O)C32)cc1 (stereo not drawn),1.34
6,C=CCOC(=O)[C@H]1[C@@H]2C(=O)O[C@@H](c3ccccc3)[C@@H](c3ccccc3)N2[C@@H](c2ccc(OCCOC(=O)[C@@H]3C[C@@H]4C(=O)N[C@@H](CCCC[N+](C)(C)C)C(=O)N4[C@@H]3c3ccc(O)cc3)cc2)[C@]12C(=O)Nc1ccc(I)cc12,0.0756
7,Cc1ccc(S[C@]2(C(=O)NCc3ccccc3)CC(=O)N(Cc3ccccc3C(F)(F)F)[C@@H]2c2ccc(CO)cc2)cc1,-1.05
8,CC(C)=CCCC(C)=CC(O)C1C=CC2C(=O)NC(=O)C2N1Nc1ccccn1 (stereo not drawn),0.968
9,O=C1O[C@H](c2ccccc2)[C@H](c2ccccc2)N2[C@H]1[C@@H](C(=O)O)[C@]1(C(=O)Nc3ccc(C#CCCO)cc31)[C@H]2c1ccc(OCCO)cc1,0.468
10,C=CCN1C(=O)[C@@]2(O[C@@H](CCn3cc([C@H](O)c4ccccc4)nn3)[C@H]([Si](C)(C)c3ccc(OC)cc3)[C@H]2C)c2cc(N3C(=O)c4cccc5cccc3c45)ccc21,-0.253
11,NC(=O)NCC#Cc1ccc2c(c1)[C@]1(C(=O)N2)[C@H](c2ccc(OCCO)cc2)N2[C@H](c3ccccc3)[C@H](c3ccccc3)OC(=O)[C@H]2[C@@H]1C(=O)O,-0.204
12,CO[C@H]1O[C@H](CO)[C@@H](OC(=O)Nc2ccc3c(c2)OCO3)[C@H](OC(=O)Nc2ccccc2-c2ccccc2)[C@H]1OC(=O)Nc1ccccc1-c1ccccc1,0.2
13,CC1CC/C=C\[C@H]2OC34C=CCN(c5ccc6ccccc6c5)C(=O)[C@H]3N(C(C)CO)C(=O)[C@@H]4C2C(=O)O1 (stereo partly drawn),-0.926
14,COC(=O)[C@@]1(Cc2ccc(OC)cc2)[C@H]2c3cc(C(=O)N4CCCC4)n(Cc4ccc(C(F)(F)F)nc4)c3C[C@H]2CN1C(=O)c1ccccc1,-0.012
15,Cc1ccc(C(C)CC(O)C2C=CC3C(=O)N(C)C(=O)C3N2Nc2ccccc2)o1 (stereo not drawn),0.0989
16,C=CC[C@@]1(C(=O)N(C)C)N=C(c2ccc(OCCCO)cc2)O[C@@H]1c1ccccc1CN=[N+]=[N-],1.35
17,COC(=O)[C@@]1(Cc2ccccc2)[C@H]2c3cc(C(=O)N4CCCC4)n(Cc4ccc(OC)c(OC)c4)c3C[C@H]2CN1C(=O)c1ccccc1,0.782
18,N#Cc1ccc(NN2C(C(O)C3CC=CCC3)C=CC3C(=O)N(c4ccccc4)C(=O)C32)cc1 (stereo not drawn),0.126
19,C=C(C)[C@@H]1CC=C(C(O)C2C=CC3C(=O)N(c4ccccc4)C(=O)C3N2Nc2ccc([N+](=O)[O-])cc2)CC1 (stereo partly drawn),1.5
20,COc1ccc([Si](C)(C)[C@H]2[C@H](CCO)O[C@@]3(C(=O)N(Cc4cccc(N(C=O)c5ccccc5)c4)c4ccccc43)[C@@H]2C)cc1,1.21
21,CCCCC(O)C1C=CC2C(=O)N(c3ccccc3)C(=O)C2N1Nc1ccc([N+](=O)[O-])cc1 (stereo not drawn),0.736
22,COc1ccc([Si](C)(C)[C@@H]2[C@@H](CC(=O)N3CCC[C@H]3CO)O[C@]3(C(=O)N(Cc4ccc(N5CCOC5=O)cc4)c4ccccc43)[C@H]2C)cc1,0.084
23,CC(C)NC(=O)[C@@H]1c2ccccc2C(=O)N(Cc2ccccc2C(F)(F)F)[C@H]1c1ccc(CO)cc1,-0.962
24,CCCCCC1=C2CNC(Cc3ccccc3)(C(=O)OC)C=C2C(C)C1=O (stereo not drawn),0.0482
25,CN(C)c1ccc(C(O)C2C=CC3C(=O)N(Cc4ccccc4)C(=O)C3N2n2cnnc2)cc1 (stereo not drawn),0.143
26,O=C(NCC(O)CO)[C@@]1(CCS(=O)(=O)c2ccccc2)N=C(c2ccc(OCCCO)cc2)O[C@H]1c1ccccc1 (stereo partly drawn),1.4
27,COCCCNC(=O)[C@@H]1c2ccccc2C(=O)N(Cc2ccc(OC(F)(F)F)cc2)[C@H]1c1ccc(CO)cc1,-0.0096
28,Cc1ccc(F)cc1S(=O)(=O)N[C@H]1CCN(Cc2ccc(OC(C)C)cc2)C1,-0.48
